The text below walks through data of PubChem BioAssay AID493175 (National Center for Advancing Translational Sciences (NCATS), 2011).

Each structure is given as a SMILES string. Records with an inconclusive call do not appear. Activity calls are given as the source filed them. Calls follow the shape of the dose curve; as a rule, active = well fitted curve in the direction sought with a large enough effect; inconclusive = small, poorly fitted or top-dose-only effect, or another doubt; inactive = no such curve, though single readings can be large or run the other way.

Sequence of Luciferin 4-monooxygenase (Photinus pyralis) (P08659 whole entry, looked up): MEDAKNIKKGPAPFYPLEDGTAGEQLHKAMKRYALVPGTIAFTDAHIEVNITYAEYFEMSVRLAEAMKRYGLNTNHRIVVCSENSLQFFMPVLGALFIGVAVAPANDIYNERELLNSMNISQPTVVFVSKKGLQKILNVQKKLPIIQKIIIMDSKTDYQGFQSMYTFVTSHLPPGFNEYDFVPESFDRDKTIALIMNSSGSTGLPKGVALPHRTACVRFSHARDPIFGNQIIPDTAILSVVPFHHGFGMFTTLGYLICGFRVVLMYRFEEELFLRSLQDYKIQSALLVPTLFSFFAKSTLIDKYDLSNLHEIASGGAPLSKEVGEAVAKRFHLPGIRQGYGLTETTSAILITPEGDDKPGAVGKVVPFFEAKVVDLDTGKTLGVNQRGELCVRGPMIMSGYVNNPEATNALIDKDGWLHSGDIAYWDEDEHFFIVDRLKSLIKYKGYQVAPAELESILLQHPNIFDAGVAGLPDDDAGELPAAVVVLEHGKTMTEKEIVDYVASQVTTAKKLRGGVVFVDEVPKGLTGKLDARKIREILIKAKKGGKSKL

The target of the experiment is Luciferin 4-monooxygenase (Photinus pyralis) (UniProt P08659). The experiment in a line: miR-21 counterscreen using purified firefly luciferase. Particulars: purified P. pyralis luciferase, luminescence; series mostly up to 57.5 µM; activity change, negative = inhibition: at the top concentration. An excerpt:
MLPCN Grant: 1 R21 NS059478-01 Assay Provider: Qihong Huang, The Wistar Institute NCGC Assay Overview: MicroRNAs (miRNAs) are endogenously encoded small (~20-25 nucleotides), nonprotein-coding RNAs that are involved in post-transcriptional repression of target messenger RNAs (mRNAs) (Le and Hannon, 2004). Estimated to be involved in the regulation of 30% of all protein-coding mRNAs (Filipowicz et al., 2008), miRNAs play a significant role in many biological processes including cellular differentiation and tissue development (Ghildiyal and Zamore, 2009). […] Compounds active in the miR-21 FLuc assay were clustered using Leadscope and active chemical series were prioritized based on chemical properties, potential for medicinal chemistry optimization, and SAR. Within each chemical series, representative compounds were re-acquired to test for activity in a secondary assay based on the quality of their CRC, efficacy, and potency. This secondary assay to determine if compounds active in the miR-21 FLuc assay were just luciferase inhibitors. Compounds found active in both the miR-21 FLuc and purified FLuc assays are considered as false positives. Keywords: NIH Roadmap, MLPCN, MLSMR, qHTS, miR-21, firefly luciferase, FLuc, miRNA.
NCGC Assay Protocol Summary: Reagents: 50mM Tris acetate, pH 7.5; 10mM Mg acetate; 10uM D-luciferin (Sigma #L9504); 10uM ATP; 0.01% Tween-20; 0.05% BSA; 10nM P. pyralis luciferase (Sigma #L9506) Control compounds used were two known firefly luciferase inhibitors (compounds (2) and (5) in Auld et al., 2010), and DMSO. Assay Summary: Three microliters containing firefly luciferase substrates in buffer (final concentrations: 50mM Tris acetate, pH 7.5, 10mM Mg acetate, 0.01% Tween-20, 0.05% BSA, 10uM D-luciferin, and 10uM ATP) are dispensed into each well of a Greiner white, solid-bottom 1536-well format plate using a flying reagent dispenser (FRD). These assay plates were then treated with 23nL of compound or DMSO using a Kalypsys pin tool, which allows for delivery of a 6-point interplate titration of each compound to the assay plate (quantitative HTS), with a final compound concentrations ranging from approximately 60 µM to 7pM. One microliter of firefly luciferase in […] Tris-acetate buffer was then delivered by FRD to each well for a final enzyme concentration of 10nM. Luciferase activity was then measured using a ViewLux CCD imager (PerkinElmer), with an average exposure time of 2-30 seconds (2X binning, medium/high gain).
(Counterscreens check selectivity or assay interference.)
With `Nc1c(C(=O)Nc2ccccc2Br)sc2nc(-c3cccs3)ccc12`, the “activity change, negative = inhibition” value was -19% (inactive). Turning to `Cc1ccc(C(=O)Nc2ccc3c(c2)N(C)C(=O)c2ccccc2S3)cc1`, the “activity change, negative = inhibition” value was -1.26% (inactive). With `Cc1cccc(OCc2nnc(SCC(=O)Nc3ccc(N4CCOCC4)cc3)o2)c1`, the “activity change, negative = inhibition” value is 0.777% (inactive).

In the case of `CCCCN1C(C(=O)c2ccccc2)=C(OC(C)=O)c2ccccc2S1(=O)=O`, the “activity change, negative = inhibition” value was -17% (inactive). Turning to `CC(C)S(=O)(=O)c1oc(-c2cccs2)nc1S(=O)(=O)c1ccc(F)cc1`, the “activity change, negative = inhibition” value is -14.5% (inactive). Consider `CSc1nsc(SCC(=O)Nc2ccc(F)cc2F)n1`, for which the “activity change, negative = inhibition” value is -4.78% (inactive). Regarding `CC(C)(C)C1CCc2nc(NC(=O)Cc3cn4ccsc4n3)sc2C1` (stereo not given), the activity change, negative = inhibition is 0.54% [at 2.3 µM] (inactive). With `CCS(=O)(=O)c1oc(-c2ccc(F)cc2)nc1S(=O)(=O)c1ccccc1`, the “activity change, negative = inhibition” value is 0.873% (inactive). Regarding `COc1ccc(NC(=O)CSc2nnc(-c3cccs3)o2)cc1`, the “activity change, negative = inhibition” value was -0.0404% (inactive). For `O=C(Nc1nnc(S(=O)(=O)N2CCCC2)s1)c1ccc(F)cc1`, the “activity change, negative = inhibition” value was -3.57% (inactive). As to `CC(C)S(=O)(=O)c1oc(-c2ccc(F)cc2)nc1S(=O)(=O)c1ccc(F)cc1`, the “activity change, negative = inhibition” value was -2.87% (inactive). With `CS(=O)(=O)n1nc(-c2ccc(Cl)cc2)nc1SCc1ccccc1`, the “activity change, negative = inhibition” value was -8.68% (inactive). Consider `COc1ccccc1CNC(=O)CCC1N=C2c3ccccc3N=C(SCc3cccc(Cl)c3)N2C1=O` (stereo not given), for which the “activity change, negative = inhibition” value is -1.95% (inactive). Regarding `CCc1nonc1NC(=O)c1oc2cc(C)c(C)cc2c1C`, the “activity change, negative = inhibition” value is 3.62% (inactive).

Consider `Cc1ccc(CNc2nc3nc(C)c(Cl)c(C)n3n2)cc1`, for which the “activity change, negative = inhibition” value was -5.45% (inactive).

Regarding `O=C(Nc1ccc(-c2nc3ccccc3[nH]2)cc1)c1ccc2c(c1)OCO2`, the “activity change, negative = inhibition” value is -15.9% (inactive).

Turning to `Cc1c(-c2nnc(SCC(=O)Nc3ccccc3F)o2)nnn1-c1ccc(F)cc1`, the “activity change, negative = inhibition” value is -20% (inactive). In the case of `Cc1ccccc1OCCn1cnc2c(N)ncnc21`, the “activity change, negative = inhibition” value is -2.86% (inactive). With `Cc1ccc(C)c(Nc2nc3nonc3nc2Nc2cccc(C)c2C)c1`, the “activity change, negative = inhibition” value is -10.5% (inactive). For the compound `COc1ccc(CNc2n[nH]c(-c3ccco3)n2)cc1OC`, the “activity change, negative = inhibition” value is -7.47% (inactive). For the compound `Cc1cccc(-n2nnc(-c3nc(-c4cccs4)no3)c2N)c1C`, the “activity change, negative = inhibition” value was 2.43% (inactive). For `COc1ccc(OCC(=O)Nc2cc(-c3nc4ccccc4s3)ccc2C)cc1`, the “activity change, negative = inhibition” value is -18.9% (inactive). Turning to `Cc1ccc(C(=O)Nc2ccc3c(c2)N(C)C(=O)c2ccccc2S3)cc1F`, the “activity change, negative = inhibition” value is 1.83% (inactive). The figure for `O=C(CSc1nnc(-c2ccc(O)cc2)o1)Nc1ccccc1Br` is 4.86% (inactive); for `CCS(=O)(=O)c1ncc(Cl)c(C(=O)N(Cc2ccccc2)c2ccc(OC)cc2)n1` it is -13.7% (inactive); for `Nc1c(-c2nc(-c3ccncc3)no2)nnn1CC(=O)Nc1ccccc1` it is -2.75% (inactive). The figure for `O=C(CSc1nnc(-c2ccc(C(F)(F)F)cn2)o1)Nc1cccc(Cl)c1` is -0.604% (inactive); for `C/C(=N\NC(=O)c1cccs1)c1ccncc1` it is -17.6% (inactive); for `CC(C)(C)c1ccc(NC(=O)CSc2nnc(-c3n[nH]c4ccccc34)o2)cc1` it is -19.9% (inactive).

Turning to `c1ccc(C2=Nn3c(nnc3-c3cc(-c4ccccc4)n[nH]3)SC2)cc1`, the activity change, negative = inhibition is -18.1% [at 2.3 µM] (inactive). On to `CCS(=O)(=O)n1nc(-c2ccccc2)nc1NCc1ccco1`, for which the “activity change, negative = inhibition” value is -1.7% (inactive). Regarding `Cc1ccc2c(C)c(C(=O)N(C)C(C)c3ccncn3)oc2c1C` (stereo not given), the “activity change, negative = inhibition” value was 2.25% (inactive). The figure for `CC(=O)Nc1nc2c(C)cc(NC(=O)C3CCCCC3)cc2s1` is -12.1% (inactive); for `Fc1cccc(Cl)c1CSc1nnc2ccccn12` it is -17.8% (inactive). Take `O=C(CSc1nnc(-c2ccncc2)o1)Nc1nncs1`: the “activity change, negative = inhibition” value was -0.438% (inactive).

With `CS(=O)(=O)c1ncc(Cl)c(C(=O)Nc2ccc3ccccc3c2)n1`, the “activity change, negative = inhibition” value was -2.43% (inactive). Consider `COc1ccc(NCc2cccn2-c2nnc(N3CCC(C)CC3)s2)c(OC)c1`, for which the “activity change, negative = inhibition” value is -18.9% (inactive).

As to `COc1ccc(CNc2nc(-c3ccco3)nn2C(=O)CC(C)C)cc1`, the “activity change, negative = inhibition” value was -7.56% (inactive). In the case of `Cc1ccc(CNc2nc(-c3ccco3)nn2S(C)(=O)=O)cc1`, the “activity change, negative = inhibition” value is 1.57% (inactive). For `COc1ccccc1NC(=O)c1sc2nc3c(cc2c1N)CN(Cc1ccccc1)CC3`, the “activity change, negative = inhibition” value is -1.23% (inactive).
